Test results from PubChem BioAssay AID504370 (National Center for Advancing Translational Sciences (NCATS), 2011).
This is one part of the list. Records with an inconclusive call do not appear. Calls of active or inactive are those of the source. Calls follow the shape of the dose curve; as a rule, active = well fitted inhibition curve with a large enough effect; inconclusive = small, poorly fitted or top-dose-only effect; inactive = flat fitted curve, though single readings scatter.

Assay: qHTS Assay for Compounds Blocking the Interaction Between CBF-beta and RUNX1 for the Treatment of Acute Myeloid Leukemia: ME-1 cellular proliferation
Details: ME-1 cell proliferation, ATP luminescence, 48 h; series mostly up to 56.1 µM
Text: NIH Chemical Genomics Center [NCGC]
NIH Molecular Libraries Probe Production centers Network [MLPCN]
Assay Submitter (PI): Paul Liu
Core Binding Factor (CBF) abnormalities are associated with 20-25% of all acute myeloid leukemias (AML), of which 5-10% are further sub classified as acute myelomonocytic leukemia with eosinophilia, also known as M4Eo in the FAB classification scheme. This subtype of leukemia is usually associated with chromosome 16 inversion (p13:q22). Chromosome 16 inversion results in formation of the fusion oncogene CBFB-MYH11, which encodes the fusion protein CBF-beta-SMMHC.
It has been hypothesized that the interference of CBF-beta and RUNX1 binding could have therapeutic implications for patients with CBF mediated leukemias. We developed a CBF-beta and RUNX1 binding assay in AlphaScreenTM format and optimized it for high throughput screening to search for inhibitors. The goal of this project is to screen MLPCN's compound collection (MLSMR) for identifying the inhibitors of the interaction between CBF-beta and RUNX1 proteins as research probes. If these probes work well in the animal models, the ultimate goal of this project is to development a new drug treatment for this disease.
The present assay assesses compounds ability to slow cellular proliferation in a CBFb dependent cell line, ME-1.
2uL/well media was dispensed per well into 1536-well white solid-bottom plates using Multidrop Combi dispenser. Subsequently, 23 nL/well compound solutions or DMSO controls were dispensed to the assay plates via a pintool workstation. The cells were grown in T225 flasks to 70% confluence under a standard cell culture condition (ATCC), detached with 0.25% Trypsin/EDTA, and seeded at 250 cells/well in 5uL medium (Dulbecco's Modified Eagle Medium, 10% fetal bovine serum, 1x penicillin/streptomycin).

| Compound | outcome |
| --- | --- |
| CC[N+](C)(CC)CCC[n+]1c(-c2ccccc2)c2cc(N)ccc2c2ccc(N)cc21 | inactive |
| COc1cc(C(=S)NCc2ccccc2)cc(Br)c1O | inactive |
| O=C(OCC1O[C@@H](OC(=O)c2cc(O)c(O)c(O)c2)[C@@H](OC(=O)c2cc(O)c(O)c(O)c2)[C@@H](OC(=O)c2cc(O)c(O)c(O)c2)[C@@H]1OC(=O)c1cc(O)c(O)c(O)c1)c1cc(O)c(O)c(O)c1 (stereo not given in full) | inactive |
| N#Cc1ccc(C(c2ccc(C#N)cc2)n2cncn2)cc1 | inactive |
| CC(C)C(N)C(=O)OCCOCn1cnc2c(=O)[nH]c(N)nc21 (stereo not given) | inactive |
